Screening results (PubChem)
In the library only some 19% were active in any assay of this set; here they are far more common.
HT1080 IDH1KD tx: toxicity to HT-1080 IDH1 knockdown cells (counter line). HT-1080 IDH1 knockdown viability, ATP luminescence, 48 h. Potency, µM (series often up to 46.1 µM), actives largely listed as cytotoxic. hit rate 2% among 360,000
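Viability of IDH1-knockdown HT-1080 fibrosarcoma cells was assessed by CellTiter-Glo after 48 h at 37 °C with titrated compound; concentration-effect curves were classified by fit quality and response size.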
HT1080-NT tox: kills 2HG-producing HT-1080-NT fibrosarcoma cells; HT-1080-NT fibrosarcoma viability, CellTiter-Glo ATP luminescence, 48 h; Potency, µM (highest dose often 46.1 µM), hits mostly cytotoxic; hit rate 1.6% among 360,000; AID 686970;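 note: NT is the 2HG producing partner of a matched IDH1 knockdown line; nearly all actives have a fitted effect of over 55% in size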
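Viability by CellTiter-Glo luminescence after 48 h compound exposure at 37C of HT-1080-NT cells (750/well, RPMI, 5% FBS). % activity scaled between DMSO wells and medium-only wells, then curve-fitted and categorized by curve class.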
IL-1B inflam inh: inflammasome signaling inhibition, IL-1 beta readout; THP-1 LPS/ATP IL-1B secretion, AlphaLISA, 16 h; hits give low values; activity change, % at 57.5 µM; hit rate 4.7% among 360,000; in the data active = activity change below about -50%; inconclusive = mostly about -30% to -49%
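Secreted IL-1B measured by AlphaLISA bead assay after 16 h compound exposure of THP-1 cells; compounds (final up to 57.5 uM) added 1 h before LPS (250 ng/mL) and ATP (1.25 mM) stimulation; lower signal means less secretion.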
TDP1 cell noCPT: qHTS for Inhibitors of human tyrosyl-DNA phosphodiesterase 1 (TDP1): qHTS in cells in absence of CPT; AID 686978, 2013; DT40 Tdp1-/- hTDP1 cells, no CPT, ATP luminescence, 48 h; Potency, µM (highest dose often 46.2 µM), actives largely listed as inhibitors; hit rate 15% among 420,000; note: nearly all actives have a fitted effect of over 55% in size
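Stably hTDP1-transfected Tdp1-null chicken DT40 cells were treated with library compounds minus camptothecin and grown for at least 48 hr at 37 °C, after which cellular ATP was quantified by luminescence.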
DT40 TDP1 CPT: DT40-hTDP1 cell growth loss with CPT. chicken DT40 Tdp1-/-;hTDP1 cells + 20 nM CPT, ATP luminescence, 48 h. Potency, µM (series often up to 46.2 µM), actives largely listed as inhibitors. hit rate 12% among 420,000. AID 686979; note: nearly all actives have a fitted effect of over 55% in size
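Cell growth measured by CellTiter-Glo luminescence after a minimum 48 h, 37 C compound exposure with 20 nM CPT in Tdp1-knockout DT40 cells stably expressing hTDP1, seeded 400/well; qHTS titration format.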
Each line names hits and unclear results; the compound was inactive in the other large screens. Unless noted, calls come from the whole dose curve; as a rule, active = well fitted curve in the direction sought with a large enough effect; inconclusive = small, poorly fitted or top-dose-only effect, or another doubt; inactive = no such curve, though single readings can be large; an effect the other way counts as inactive or inconclusive.

CCCCNC(=O)CSc1nc2cc3c(cc2c(=O)n1CCCC(=O)NCCc1ccc(OC)c(OC)c1)OCO3	none
COc1ccc(-c2nc(C#N)c(N3CCCCCC3)o2)cc1	IL-1B inflam inh -63, TDP1 cell noCPT 18µM, DT40 TDP1 CPT 18µM
CC(=O)c1ccc(Sc2nnnn2-c2ccccc2)c([N+](=O)[O-])c1	HT1080 IDH1KD tx inconclusive, IL-1B inflam inh -100, TDP1 cell noCPT 2.3µM, DT40 TDP1 CPT 2.6µM
CCOC(=O)c1[nH]cnc1C(=O)N1CCC(C)CC1	none
CCOC(=O)c1c(NC(=O)c2ccc(S(=O)(=O)N3CCC(C)CC3)cc2)sc2c1CCN(C)C2	TDP1 cell noCPT 3.66µM, DT40 TDP1 CPT 3.66µM (no result: HT1080 IDH1KD tx, HT1080-NT tox, IL-1B inflam inh)
CCCCCCCNC(=O)C1(CC2CC(c3ccc(Cl)cc3)=NO2)CCN(C(=O)C2(C)CC2)CC1 (stereo unspecified)	IL-1B inflam inh inconclusive, TDP1 cell noCPT 16µM, DT40 TDP1 CPT inconclusive
COC(=O)c1ccc(CSc2nnc(NC(=O)C3CC(=O)N(c4ccc5c(c4)OCCO5)C3)s2)cc1 (stereo unspecified)	TDP1 cell noCPT 21µM, DT40 TDP1 CPT 23µM
CCn1c(SCC(=O)Nc2ccc(C)cc2)nnc1-c1ccccn1	DT40 TDP1 CPT inconclusive
Cc1ccc([C@H]2C[C@H](O)[C@@H](n3cc(C4CC4)nn3)CN2C(=O)C2CCCCC2)cc1	none
CCCCNC(=O)CSc1nc2cc3c(cc2c(=O)n1Cc1ccc(C(=O)NCCc2ccc(OC)c(OC)c2)cc1)OCO3	none (no result: HT1080 IDH1KD tx, HT1080-NT tox, IL-1B inflam inh)
Cc1cc(C)c2cc(C#N)c(NCCNC(=O)c3ccccn3)nc2c1	HT1080 IDH1KD tx inconclusive, HT1080-NT tox inconclusive
CCCC(=O)Nc1ccc(-c2nc3ncccc3o2)cc1C	none (no result: HT1080 IDH1KD tx, HT1080-NT tox, IL-1B inflam inh)
O=C(CN(Cc1ccco1)C(=O)c1ccc(F)cc1)Nc1ccccc1Br	none
CC(C)(C)Cc1c(-c2cccc(Br)c2)nc2ccc(Br)cn12	TDP1 cell noCPT inconclusive, DT40 TDP1 CPT inconclusive
Cc1ccc(NC(=O)Cn2nnc(C(=O)NCc3ccc(Cl)cc3)c2N)cc1F	none
COc1ccc(CNc2ncnc3onc(C)c23)cc1	TDP1 cell noCPT 13µM, DT40 TDP1 CPT 16µM (no result: HT1080 IDH1KD tx, HT1080-NT tox, IL-1B inflam inh)
COc1ccc(CCN(C)CCCN2CCc3cc(OC)c(OC)cc3CC2=O)cc1OC	none (no result: HT1080 IDH1KD tx, HT1080-NT tox, IL-1B inflam inh)
O=C(Nc1cnccn1)C1c2ccccc2Oc2ccccc21	none
CCCCNC(=O)CSc1nc2ccccc2nc1Cc1ccc(C)cc1	none (no result: HT1080 IDH1KD tx, HT1080-NT tox, IL-1B inflam inh)
CN(c1ccccc1C(=O)Nc1ccc(CC#N)cc1)S(=O)(=O)c1ccccc1	none
Cn1c(=O)c2c(SCC(=O)Nc3nccs3)nc(C3CC3)nc2n(C)c1=O	TDP1 cell noCPT 18.4µM, DT40 TDP1 CPT 23.1µM
OC[C@@H]1CN(Cc2ccc(-c3ccccc3)cc2)C[C@H](n2cnc3c(NCc4ccncc4)ncnc32)O1	HT1080 IDH1KD tx 23µM, HT1080-NT tox inconclusive, TDP1 cell noCPT 3.3µM, DT40 TDP1 CPT 2.9µM
O=C(CSc1nc(-c2cccs2)nc2cc(=O)[nH]n12)Nc1cccc(C(F)(F)F)c1	none (no result: HT1080 IDH1KD tx, HT1080-NT tox, IL-1B inflam inh)
Clc1ccc2c(c1)-c1[nH]ncc1CS2	IL-1B inflam inh inconclusive
COc1cc2c(cc1OC)CN(C(=O)c1nn(Cc3ccccc3)c(=O)c3ccccc13)CC2	IL-1B inflam inh inconclusive, TDP1 cell noCPT 16µM, DT40 TDP1 CPT inconclusive
Cc1cnn(C(=S)NCc2ccc(Cl)cc2)c1	HT1080 IDH1KD tx inconclusive, HT1080-NT tox inconclusive, TDP1 cell noCPT 23µM, DT40 TDP1 CPT inconclusive
O=C(Cc1cccs1)N1CCN=C1SCc1cccc(F)c1	none
C=CCc1cccc(/C=N/NC(=O)C(C)Nc2cccc(C)c2)c1O (stereo unspecified)	HT1080 IDH1KD tx inconclusive, HT1080-NT tox inconclusive, TDP1 cell noCPT 2.9µM, DT40 TDP1 CPT 4.1µM
COc1cc(OC)c2c(-c3ccccc3)cc(=O)oc2c1C(CCN1CCCCC1)c1ccc2c(c1)OCO2 (stereo unspecified)	TDP1 cell noCPT 7.31µM, DT40 TDP1 CPT 9.2µM
O=C(NCc1ccccc1)c1cccc(COc2ccccc2Cl)c1	IL-1B inflam inh -63.1
Cc1nn(CC(=O)Nc2c(F)c(F)cc(F)c2F)c(=O)c2cccn12	none
CN(C)c1ccc(CNS(=O)(=O)c2csc(C(N)=O)c2)cc1	TDP1 cell noCPT 7.3µM, DT40 TDP1 CPT 23µM
COCCn1c(=O)c(C)nc2cnc(Oc3ccc(OC)cc3)nc21	none (no result: HT1080 IDH1KD tx, HT1080-NT tox, IL-1B inflam inh)
CCc1cccc(NC(=O)C2CCCN2S(=O)(=O)c2ccc3c(c2)CC(C)N3C(C)=O)c1 (stereo unspecified)	TDP1 cell noCPT 12µM, DT40 TDP1 CPT inconclusive
CC(C)n1cc(C(=O)NC2CC(C)(C)Cc3c2cnn3-c2ccccc2)cn1 (stereo unspecified)	none
COc1cc(/C=C/C(=O)OCC(=O)NCCN2C(=O)CSC2=O)ccc1OCC#N	none
Cc1ccc(S(=O)(=O)CCN2CCC(n3cccc3)CC2)cc1	IL-1B inflam inh -59
CCN(CC)CCOC(=O)c1ccc(NC(=O)c2cc3cc(OC)ccc3oc2=O)cc1	TDP1 cell noCPT 0.0058µM, DT40 TDP1 CPT 0.041µM (no result: HT1080 IDH1KD tx, HT1080-NT tox, IL-1B inflam inh)
CCC(C)(C(=O)NC1CCCC1)N(Cc1ccco1)C(=O)c1ccc2c(c1)OCO2 (stereo unspecified)	TDP1 cell noCPT 7.3µM, DT40 TDP1 CPT 9.2µM
CCOC(=O)N1CCC(N(CCN(C)C)C(=S)Nc2cccc(C)c2)CC1	none
O=C(Nc1cccc(Cl)c1)N1CCN(C/C=C/c2ccccc2)CC1	IL-1B inflam inh -51.0, DT40 TDP1 CPT inconclusive
COc1ccccc1C1C2=C(N=C3SCC(=O)N31)c1ccccc1CC2 (stereo unspecified)	TDP1 cell noCPT inconclusive, DT40 TDP1 CPT inconclusive
O=C(Oc1c(CN2CCOCC2)cc(Cl)c2cccnc12)c1ccccc1Cl	HT1080 IDH1KD tx 6.5µM, HT1080-NT tox inconclusive, IL-1B inflam inh -91, TDP1 cell noCPT 2.9µM, DT40 TDP1 CPT 2.3µM
Cc1cccc(C)c1NC(=O)C1C(c2ccc3c(c2)OCO3)=Nc2ccccc2N1C(=O)c1ccccn1 (stereo unspecified)	TDP1 cell noCPT 21µM, DT40 TDP1 CPT inconclusive
CCCCC1Cc2[nH]c(=S)[nH]c(=O)c2C(c2ccc(Cl)cc2)O1 (stereo unspecified)	TDP1 cell noCPT inconclusive, DT40 TDP1 CPT inconclusive
C=CCOc1ccc(Br)cc1CNC(C)(C)C	none
